For 83 compounds, inhibition of aptamer binding results are on record in PubChem BioAssay AID488847 (NMMLSC, 2010).

Among all 330,000 compounds or so, about 1,900 (0.58%) were called active.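 Rule for the calls: active = inhibition of aptamer binding above 40%, roughly 3 SD of noise, on plates passing a quality check; inactive = the rest.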 Only a selection was taken, and actives are over-represented in it overall.

Sequence of Beta-adrenergic receptor kinase 1 (Homo sapiens) (P25098 whole entry, looked up): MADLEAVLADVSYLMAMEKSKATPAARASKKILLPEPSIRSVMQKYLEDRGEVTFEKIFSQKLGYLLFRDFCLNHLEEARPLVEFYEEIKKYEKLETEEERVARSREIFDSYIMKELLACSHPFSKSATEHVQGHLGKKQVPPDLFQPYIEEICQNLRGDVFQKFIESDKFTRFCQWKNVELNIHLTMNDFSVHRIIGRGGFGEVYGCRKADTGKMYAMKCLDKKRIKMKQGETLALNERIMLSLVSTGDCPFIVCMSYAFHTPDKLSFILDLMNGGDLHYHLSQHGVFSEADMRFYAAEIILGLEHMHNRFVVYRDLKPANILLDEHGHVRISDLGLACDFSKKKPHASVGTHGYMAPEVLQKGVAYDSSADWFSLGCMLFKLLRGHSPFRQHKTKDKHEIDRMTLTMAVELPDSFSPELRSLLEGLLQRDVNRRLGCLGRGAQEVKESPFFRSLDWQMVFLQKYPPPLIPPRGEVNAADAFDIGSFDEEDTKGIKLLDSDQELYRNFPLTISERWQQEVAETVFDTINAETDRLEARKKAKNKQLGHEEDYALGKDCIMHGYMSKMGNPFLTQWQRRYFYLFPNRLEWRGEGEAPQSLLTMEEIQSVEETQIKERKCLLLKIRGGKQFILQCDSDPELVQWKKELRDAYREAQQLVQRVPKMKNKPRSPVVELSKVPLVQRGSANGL

This assay concerns the target Beta-adrenergic receptor kinase 1 (Homo sapiens) (UniProt P25098). Briefly: compounds blocking aptamer binding on GRK2 – biochemical, human GRK2, bead flow cytometry, HTS, primary screen (AID 488847).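 Note: median bead fluorescence of bound FAM aptamer so fluorescent compounds give negative values.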 The note with it: FAM-aptamer displacement from GRK2, at 10 µM, active compounds read high.
For the compound `O=C(CSCc1ccc([N+](=O)[O-])cc1)NCCSCc1ccccc1`, the inhibition of aptamer binding was 0% (inactive).
Under `CCOC(=O)c1ccc(S(=O)(=O)N(CCO)Cc2cc3cc(OC)c(OC)cc3[nH]c2=O)cc1` stands 0% (inactive); under `CN(C)c1ccc(NC(=S)N(CCc2ccccc2)C2CC(=O)N(c3c(Cl)cccc3Cl)C2=O)cc1` (stereo not drawn), 1% (inactive); under `Cn1c(=O)c2c(nc(N3CCOCC3)n2CCNC2=NCCC2)n(C)c1=O`, 83% (active).
Under `CC1c2nc3ccccc3n2C(CC(=O)NCCCN2CCOCC2)C(=O)N1Cc1ccccc1` (stereo not drawn) stands 0% (inactive).
For the compound `O=C(NC1C2CC3CC(C2)CC1C3)c1ccc(N2CCNCC2)c([N+](=O)[O-])c1` (stereo not drawn), the inhibition of aptamer binding was 98% (active).
With `O=S(=O)(Nc1cccc(-c2ccc(N3CCOCC3)nn2)c1)c1ccc(Cl)c(Cl)c1`, the inhibition of aptamer binding is 0% (inactive).
On to `COCCCNC(=O)CN1CCN(Cc2ccccc2Cl)C1=O`, for which the inhibition of aptamer binding is 4% (inactive).
For the compound `COc1ccccc1OCCNC(=O)c1cc([N+](=O)[O-])cc([N+](=O)[O-])c1`, the inhibition of aptamer binding was 0% (inactive).
For `CCOc1ccccc1C(=O)NCc1ccco1`, the inhibition of aptamer binding is 50% (active).
Take `Cc1ccc(C)c(S(=O)(=O)N2CCN(c3ncnc4sccc34)CC2)c1`: the inhibition of aptamer binding is 2% (inactive).
As for `Cc1ccc(/C=C2/SC(=S)N(CCC(=O)NCCCN3CCOCC3)C2=O)cc1`, the inhibition of aptamer binding is 5% (inactive).
`COc1ccccc1N1CCN(CC(=O)Nc2ccnn2C2CCCC2)CC1`: the inhibition of aptamer binding was 0% (inactive).
The result for `CN(C)CC(C)(C)CNC(=O)c1cc(Br)cc(Br)c1O` reads 6% (inactive); that for `CCOC(=O)CN(C(=O)CN1CCOCC1)c1ccc(Br)cc1`, 0% (inactive); that for `CCOC(=O)N1CCC(NC(=O)C(C)n2c3ccccc3c3cnn(C)c(=O)c32)CC1` (stereo not drawn), 4% (inactive).
As for `NC(=O)C1CCN(C(=O)c2ccc3c(=O)n(Cc4cccc(Br)c4)c(=S)[nH]c3c2)CC1`, the inhibition of aptamer binding was 69% (active).
In the case of `CCOc1ccc(OCC)c(NC(=O)CCS(=O)(=O)c2ccc(C)cc2)c1`, the inhibition of aptamer binding was 0% (inactive).
For `CS(=O)(=O)N1CCN(c2ccc(C(=O)NC3C4CC5CC(C4)CC3C5)cc2[N+](=O)[O-])CC1` (stereo not drawn), the inhibition of aptamer binding was 0% (inactive).
As for `COc1cc(C)ccc1OCC(=O)OCC(=O)c1ccc[nH]1`, the inhibition of aptamer binding was 0% (inactive).
Take `CCc1cccc(CC)c1NC(=S)NCc1ccc2[nH]c(C)cc2c1`: the inhibition of aptamer binding was 0% (inactive).
Turning to `O=C(CN1CCN(S(=O)(=O)c2ccc(Cl)s2)CC1)NCc1ccc(Cl)cc1`, the inhibition of aptamer binding was 2% (inactive).
For the compound `CCn1c(CNC(=O)c2ccccc2)nnc1SCC(=O)N1CCN(c2ccccc2)CC1`, the inhibition of aptamer binding is 0% (inactive).
On to `Cc1cc2cc(CNC(=O)c3cccs3)ccc2[nH]1`, for which the inhibition of aptamer binding is 44% (active).
Regarding `CS(=O)(=O)c1ccc(-c2nnn(CC(=O)Nc3ccc4c(c3)OCCO4)n2)cc1`, the inhibition of aptamer binding is 0% (inactive).
As to `Cc1nnc(NC(=O)CCC(=O)N2CCC(C)CC2)s1`, the inhibition of aptamer binding was 2% (inactive).
As to `CC(C)(C)Nc1nc(-c2ccccn2)nc2ccccc12`, the inhibition of aptamer binding is 0% (inactive).
Under `CC(=O)c1ccc(N2CCN(C(=O)c3ccc4nc[nH]c4c3)CC2)cc1` stands 66% (active); under `COc1ccc(C2C(C#N)=C(N)Oc3cc(N)ccc32)cc1OC` (stereo not drawn), 0% (inactive); under `CC(Sc1cccc[n+]1[O-])C(=O)Nc1cccc(S(=O)(=O)N2CCOCC2)c1` (stereo not drawn), 1% (inactive).
As to `CCCCN(CC)C(=O)c1ccc2c(c1)OCO2`, the inhibition of aptamer binding is 3% (inactive).
As to `Cc1cc(C)n(C(=O)c2ccc(S(=O)(=O)N3CCCC3)cc2)n1`, the inhibition of aptamer binding is 2% (inactive).
`CC(C)(C)NC(=O)Cn1nnc(-c2ccccc2Cl)n1`: the inhibition of aptamer binding is 2% (inactive).
Turning to `O=C(Nc1ccc(N2CCOCC2)cc1)c1cccc(S(=O)(=O)N2CCOCC2)c1`, the inhibition of aptamer binding was 2% (inactive).
Consider `COc1ccc(Cl)cc1NC(=O)COC(=O)c1ccc(Br)o1`, for which the inhibition of aptamer binding was 0% (inactive).
In the case of `CCOC(=O)c1cccc(NC(=O)c2ccc(F)cc2F)c1`, the inhibition of aptamer binding was 3% (inactive).
As to `O=C(NCCCN1CCCCC1)c1ccc2c(c1)NC(=O)C(N1CCOCC1)S2` (stereo not drawn), the inhibition of aptamer binding was 3% (inactive).
The result for `Cc1cccc(C(=O)OCC(=O)Nc2sc3c(c2C#N)CCC3)c1` reads 6% (inactive).
On to `COC(=O)c1c(C)[nH]c(C)c1-c1ccc([N+](=O)[O-])cc1`, for which the inhibition of aptamer binding is 0% (inactive).
Under `CCN1/C(=C\c2ccc3ccccc3[n+]2CC)Sc2cc(C)ccc21` stands 96% (active).
Consider `O=C1CSC(=O)N1CCOCCN1C(=O)CSC1=O`, for which the inhibition of aptamer binding was 3% (inactive).
In the case of `COc1ccc(CNc2nc(NCc3ccc(OC)cc3)c3ncn(C4CCCC4)c3n2)cc1`, the inhibition of aptamer binding was 0% (inactive).
As to `COc1ccc(C(=O)CCC(=O)Nc2ccc(Cl)cc2)cc1`, the inhibition of aptamer binding is 1% (inactive).
Turning to `C/C(=N\Nc1nc2ccccc2[nH]1)c1cccs1`, the inhibition of aptamer binding was 100% (active).
Turning to `O=C(OCc1nnc(-c2ccccc2)o1)c1cc(=O)[nH]c2ccccc12`, the inhibition of aptamer binding was 3% (inactive).
Under `COc1cc(C(=O)Nn2c(CC(C)C)nc3ccccc3c2=O)cc(OC)c1OC` stands 0% (inactive); under `CC(C)CN(C(=O)COC(=O)c1ccc(Cl)c(N)c1)c1c(N)n(Cc2ccccc2)c(=O)[nH]c1=O`, 1% (inactive).
In the case of `O=c1ccc2c(-c3ccccc3S(=O)(=O)O)c3ccc(O)c(O)c3oc-2c1O`, the inhibition of aptamer binding is 75% (active).
Take `CCC(=C/c1sc2ccc3ccccc3c2[n+]1C)/C=C1\Sc2ccc3ccccc3c2N1C`: the inhibition of aptamer binding was 100% (active).
Under `COc1cc(NS(=O)(=O)c2ccc3ccccc3c2)c2ncccc2c1` stands 0% (inactive); under `CC(C)c1ccc(/C=C2\NC(=O)NC2=O)cc1`, 0% (inactive); under `CCC(C)N1C(=O)S/C(=C/c2ccc(Sc3nc4ccccc4[nH]3)o2)C1=O` (stereo not drawn), 1% (inactive).
Turning to `C/C(=N\NC(=S)NCc1ccccc1)C1CCCCC1`, the inhibition of aptamer binding was 1% (inactive).
Under `O=C(C1CCC1)N1CCc2cc(S(=O)(=O)NCc3cccnc3)ccc21` stands 0% (inactive).
On to `CC1=NCCN1S(=O)(=O)c1ccc(Br)c(C)c1`, for which the inhibition of aptamer binding was 8% (inactive).
Consider `COc1ccccc1NC(=O)COc1ccc(C(=O)OCC(=O)N(C(C)C)C(C)C)cc1OC`, for which the inhibition of aptamer binding is 0% (inactive).
For the compound `COc1ccc2oc(C(=O)N(CC(C)C)C3CCS(=O)(=O)C3)c(C)c2c1` (stereo not drawn), the inhibition of aptamer binding is 0% (inactive).
As for `NC(=O)c1nnsc1-c1ccc(-c2snnc2C(N)=O)cc1`, the inhibition of aptamer binding was 1% (inactive).
With `O=C(O)c1ccc2c(c1)C(=O)N(c1ccc(/C=C/C(=O)c3ccccc3)cc1)C2=O`, the inhibition of aptamer binding is 46% (active).
The result for `CCCNc1c(N)c(=O)c1=O` reads 6% (inactive).
As for `Cc1nnc(SCC(=O)N2c3ccccc3C(C)(c3ccc(Cl)cc3)CC2(C)C)s1` (stereo not drawn), the inhibition of aptamer binding is 72% (active).
With `Cc1ccc(C)c(NC(=O)C2CC(=O)N(C(C)C)C2)c1` (stereo not drawn), the inhibition of aptamer binding is 2% (inactive).
Under `C=CC1=C(C(=O)O)N2C(=O)[C@@H](NC(=O)/C(=N/OCC(=O)O)c3csc(N)n3)[C@H]2SC1` stands 0% (inactive); under `Cc1cc2cc(CNC(=O)c3ccc(S(=O)(=O)N4CCOCC4)cc3)ccc2[nH]1`, 3% (inactive); under `CC(=O)c1ccc(N2CCN(C(=O)CCc3ccccc3)CC2)cc1`, 0% (inactive).
`Cc1ccc(-c2cc(C(=O)NC3CCN(Cc4ccccc4)CC3)c3ccccc3n2)cc1`: the inhibition of aptamer binding was 0% (inactive).
In the case of `Cc1ccc(C(=O)N/C(=C/c2cccnc2)C(=O)O)cc1`, the inhibition of aptamer binding was 0% (inactive).
Consider `CC(C)c1ccc(Nc2nnc(SCC(=O)c3nnc(-c4ccccc4)o3)s2)cc1`, for which the inhibition of aptamer binding is 0% (inactive).
With `CCn1cnc2scc(-c3ccc(C)c(C)c3)c2c1=O`, the inhibition of aptamer binding was 0% (inactive).
Under `COc1ccccc1NC(=O)C1CCN(C(=O)c2ccc(C(C)(C)C)cc2)CC1` stands 0% (inactive); under `CN=C(Nc1cccc(S(=O)(=O)N2CCOCC2)c1)c1ccccc1`, 79% (active).
In the case of `CC(=O)Oc1ccccc1C(=O)Nc1ncc([N+](=O)[O-])s1`, the inhibition of aptamer binding is 5% (inactive).
In the case of `COc1ccc(Cn2c(=S)[nH]c3cc(C(=O)N4CCCCC4)ccc3c2=O)cc1`, the inhibition of aptamer binding was 2% (inactive).
Turning to `CCC(=O)Nc1ccccc1C(=O)N1CCN(Cc2ccccc2)CC1`, the inhibition of aptamer binding was 2% (inactive).
Take `Cc1ccc(S(=O)(=O)CCC(=O)OCC(=O)NCCc2ccc(S(N)(=O)=O)cc2)cc1`: the inhibition of aptamer binding is 0% (inactive).
As for `COc1ccc(NC(=O)CCS(=O)(=O)c2cc3c(cc2Cl)NC(=O)CO3)cc1OC`, the inhibition of aptamer binding is 0% (inactive).
As for `O=C(CCNC(=O)c1ccccc1)NN=Cc1ccc(Br)o1`, the inhibition of aptamer binding is 58% (active).
As to `COC(=O)c1ccc(C)c(NC(=O)Cn2c(C)csc2=O)c1`, the inhibition of aptamer binding was 0% (inactive).
Regarding `O=C(COC(=O)c1ccc(F)cc1F)Nc1ncccn1`, the inhibition of aptamer binding was 60% (active).
`Cc1nc(Nc2ccccc2F)c2nnn(Cc3ccccc3Cl)c2n1`: the inhibition of aptamer binding was 47% (active).
`O=C(Nc1ccccc1)Nc1ccc(C(F)(F)F)cn1`: the inhibition of aptamer binding was 0% (inactive).
Under `C=CCSc1nc2c(c(=O)[nH]1)C(C(C)C)C(C#N)=C(N)O2` (stereo not drawn) stands 2% (inactive).
As to `CCOC(=O)N1CCN(C(=O)c2ccc(CN(c3ccc(C)c(C)c3)S(C)(=O)=O)cc2)CC1`, the inhibition of aptamer binding is 3% (inactive).
